In PubChem BioAssay AID687030 (Broad Institute, 2013):
The campaign covered roughly 1,400 compounds. About 10 (0.7%) were called active. Only a sample is shown. Measured potencies and affinities stand elsewhere. A number with no mark means an inactive call. How the calls were made is not given here.

experiment: viability loss in BHK-21 cells – cell-based, plate reader, cherry-pick samples, cytotoxicity control, dose response (AID 687030); details: series mostly up to 19.5 µM; activity change, negative = toxicity: at the top concentration;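 further: cells were exposed to compound for three days before reading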

In order of falling “activity change, negative = toxicity” value:
1. COc1ccc(NC(=O)N[C@@H]2CC[C@@H](CCNS(=O)(=O)c3cccc(Cl)c3)O[C@@H]2CO)cc1  8.65%
2. C=CCC1NS(=O)(=O)OC(COC)C1C (stereo unspecified)  7.81%
3. COc1ccc(OC)c(CN2C(=O)CN(S(C)(=O)=O)CC2(C)C(=O)NCc2ccccc2)c1 (stereo unspecified)  6.21%
4. CC(C)(C)c1ccc(NC(=O)NC2CCCc3ccccc32)cc1 (stereo unspecified)  5.49%
5. CCC1(c2ccccc2)NC(=O)N(CC(=O)Nc2ccccc2C(=O)N2CCCCC2)C1=O (stereo unspecified)  5.31%
6. COc1ccccc1N1CCN(Cc2cnc3ccc(Cl)cn23)CC1  5.21%
7. COc1ccc(C2CC(c3ccccc3)=NN2S(=O)(=O)c2ccccc2)c(OC)c1 (stereo unspecified)  5.02%
8. O=C(c1cc(-c2cccs2)on1)N1CCCc2ccccc21  4.97%
9. C[C@@H]1CCCCO[C@@H](CN(C)C(=O)Nc2cccc3ccccc23)[C@H](C)CN([C@H](C)CO)C(=O)c2cc(NC(=O)CCC(F)(F)F)ccc2O1  4.27%
10. CS(=O)(=O)c1cccc(-c2nnc(NC(=O)c3ccc(S(=O)(=O)N4CCCC4)cc3)o2)c1  3.15%
11. COc1ccc(C(N)c2csc(Nc3cc(Oc4ccccc4)ncn3)n2)cc1 (stereo unspecified)  2.64%
12. c1cc(-c2ccc(N3CCOCC3)cc2)n2cnnc2c1  2.6%
13. Cc1ccc(NC(=O)c2ccc3c(c2)OCO3)cc1Cl  2.36%
14. O=C1CCN(CCc2ccccc2)CCN1[C@H](COc1ccccc1)c1ccccc1  2.11%
15. Clc1cc(Br)ccc1OCCOCCN1CCCC1  1.69%
16. CCCN(C)C1CN(Cc2cn(Cc3ccc(C)cc3)nn2)S(=O)(=O)C1 (stereo unspecified)  1.6%
17. COC(=O)C(Cc1csc2ccc(Cl)cc12)NC(=O)c1ccc(Cl)cc1 (stereo unspecified)  1.57%
18. CCOC(=O)C1CCCN(c2c(N3CCOCC3)c(=O)c2=O)C1 (stereo unspecified)  1.44%
19. Cc1ccnc(NC(=O)c2ccc(Cl)c(S(=O)(=O)N3CCCC3)c2)c1  1.18%
20. Cc1nc(CCNC(=O)CC2C(=O)NCCN2CC(C)C)nc2c1CCC2 (stereo unspecified)  1.12%
21. CCN1[C@H](C(=O)NCCCN(C)C)[C@@H](CO)[C@@H]2Cn3c(ccc(-c4cccc(F)c4)c3=O)[C@@H]21  -0.329%
22. O=C(c1cccc(Cl)c1)N1CCC2(CC1)NCCc1[nH]cnc12  -0.584%
23. CCCNC(=O)C1(C)CCCN(Cc2ccc(C#N)cc2)C1 (stereo unspecified)  -0.631%
24. C[C@H](NC(=O)CCCOc1ccc(Cl)cc1Cl)c1nnc2ccccn12  -0.687%
25. O=C(O)[C@]1(S(=O)(=O)c2ccccc2)C[C@@H]2ON=C(c3cccc(Br)c3)[C@@H]2C1  -0.71%
26. C[C@H]1CN([C@@H](C)CO)C(=O)c2cccc(NC(=O)C3CCCCC3)c2O[C@@H]1CN(C)Cc1ccc(C(=O)Nc2ccccc2N)cc1  -1.15%
27. Clc1cc(Br)ccc1OCCCn1ccnc1  -1.16%
28. CN(C)C1(CNC(=O)C2CCN(S(=O)(=O)c3ccccc3C(F)(F)F)CC2)CCCCC1  -1.27%
29. COCCCNc1oc(-c2ccccc2F)nc1C#N  -1.28%
30. O=C(NCCN1CCOCC1)c1ccc2c(c1)N(Cc1ccc(F)cc1)C(=O)CS2  -1.79%
31. Cc1ccc(NC(=O)c2nc[nH]c2C(=O)N[C@@H](C)C(=O)OC(C)(C)C)cc1  -2.08%
32. CNC(=O)C[C@H]1CC[C@@H]2[C@H](COC[C@@H](O)CN2C(=O)Nc2ccc3c(c2)OCO3)O1  -2.76%
33. CCCCNC(=O)O[C@H]1C[C@@H]2CCN3C(=O)CCC[C@H]([C@H]1Cc1ccccc1)[C@H]23  -3.09%
34. CCCS(=O)(=O)N1CCCC(C(=O)NCCc2cccc(C)c2)C1 (stereo unspecified)  -3.14%
35. Cn1cnc(S(=O)(=O)N[C@@H]2CC[C@H](CC(=O)NCC3CCCCC3)O[C@@H]2CO)c1  -3.49%
36. O=C(C[C@@H]1CC[C@@H]2[C@H](COC[C@H](O)CN2CC2CCOCC2)O1)N1CCOCC1  -3.67%
37. Cc1ccc(C(=O)NCC(=O)NCC(c2cccs2)N2CCOCC2)cc1C (stereo unspecified)  -3.9%
38. COc1ccc(NC(=O)N[C@H]2CC[C@@H](CCn3cc(C4(O)CCCC4)nn3)O[C@@H]2CO)cc1  -4.13%
39. COc1cccc(-c2ncc3ccccc3c2COC(=O)c2ccc(F)cc2)c1  -5.22%
40. C[C@@H]1CN([C@@H](C)CO)S(=O)(=O)c2ccc(-c3ccncc3)cc2O[C@H]1CN(C)C(=O)CC1CC1  -5.55%
41. C[C@@H]1CN([C@H](C)CO)C(=O)c2cc(NC(=O)Nc3ccc(C(F)(F)F)cc3)ccc2O[C@H]1CN(C)C(=O)NC1CCCCC1  -6.24%
42. CC(=O)NC[C@H]1[C@H](c2ccc(-c3ccccc3F)cc2)[C@@H](CO)N1C(=O)C1CC1  -6.85%
43. COc1cccc(NC(=O)CN(C)C(=O)c2cccc(S(=O)(=O)N3c4ccccc4CC3C)c2)c1 (stereo unspecified)  -7.69%
44. COc1ccc(-c2cc(NC=O)c3ncc(-c4cc(OC)c(OC)c(OC)c4)n3c2)c(OC)c1  -22.7%
45. O=C(CN1CCN(C(=O)C2CCC2)CC1)Nc1ccc(F)cc1  -23.3%

In the case of N#C[C@@H]1[C@H](c2ccc(-c3ccccc3F)cc2)[C@H](CO)N1C(=O)C1CC1, the “activity change, negative = toxicity” value is reported as -10.2% [at 21 µM].
